These results are taken from PubChem BioAssay (NCI).

Some test systems named below: NCI-H23 lung; NCI-H226 lung; NCI-H322M lung; HOP-62 NSCLC; NCI-H460 lung; HOP-92 NSCLC; NCI-H522 lung; A549/ATCC NSCLC; 786-0 renal; COLO 205 colon; DU-145 prostate; K-562 leukemia; MALME-3M melanoma; MDA-MB-231 breast; RXF 393 renal; SF-268 CNS; SF-295 CNS; SF-539 CNS; M14 melanoma; UACC-257 melanoma.
What all share (test): NCI-60 one-dose screen, 48 h (100 = growth as untreated, 0 = no growth, -100 = all killed)
What all share (conditions): 10 µM unless noted

Each structure is given as a SMILES string. Compounds without any hit were thinned out: in the full panel of roughly 83,000, 20% have a hit.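 48-hour exposure, single concentration, 96-well plates; percent growth endpoint where 0 means no net growth. Active: below 10.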 A number with no mark means an inactive call. The source made the active and inactive calls.

Regarding `O=C(O)c1cccc2c1-c1ccccc1C2=O`, the growth is 98.4% in the assay on NCI-H23 lung; 91.6% with NCI-H226 lung; 83.9% in the assay on NCI-H322M lung; 95.3% with HOP-62 NSCLC; 105% in the assay on NCI-H460 lung; 80.8% in the assay on HOP-92 NSCLC. Moreover, the growth in the assay on NCI-H522 lung is 88.2%; with A549/ATCC NSCLC, 101%; with 786-0 renal, 102%; in the assay on COLO 205 colon, 99.8%; in the assay on DU-145 prostate it was 114%; with K-562 leukemia it was 119%. Moreover, the growth in the assay on MALME-3M melanoma is 85.8%; in the assay with MDA-MB-231 breast it was 96%; with RXF 393 renal, 90.4%; in the assay on SF-268 CNS, 105%; in the assay on SF-295 CNS, 96.6%; with SF-539 CNS, 97.9%. The growth with M14 melanoma was 94.5%.
On to `CCC(=O)OCc1cccc(OC)c1`, for which the growth in the assay with NCI-H23 lung is 107%; with NCI-H226 lung it was 97.9%; in the assay with NCI-H322M lung it was 108%; in the assay with HOP-62 NSCLC, 87.9%; in the assay on NCI-H460 lung it was 95.8%; with HOP-92 NSCLC, 76.4%. The growth was 94.5% in the assay on NCI-H522 lung; 113% in the assay on A549/ATCC NSCLC; 102% with 786-0 renal; 111% in the assay on COLO 205 colon; 111% in the assay with DU-145 prostate; 62.4% in the assay with K-562 leukemia. Further, the growth was 116% in the assay on MALME-3M melanoma; 97.4% in the assay on MDA-MB-231 breast; 103% in the assay on RXF 393 renal; 107% with SF-268 CNS; 104% in the assay with SF-295 CNS; 98% with SF-539 CNS. Besides, the growth with M14 melanoma was 96.3%.
For the molecule `O=C(/C=C\c1cccc([N+](=O)[O-])c1)c1ccccc1`, the growth in the assay with NCI-H23 lung is 81.3%; in the assay with NCI-H226 lung, 70.3%; with NCI-H322M lung it was 96.1%; with HOP-62 NSCLC it was 90.8%; in the assay on NCI-H460 lung it was 87.7%; in the assay on HOP-92 NSCLC, -27% (active). For the same molecule, the growth in the assay with NCI-H522 lung was -5.55% (active); in the assay with A549/ATCC NSCLC it was 92.9%; with 786-0 renal, 13.2%; in the assay on COLO 205 colon, -71% (active); with DU-145 prostate, 59%; with K-562 leukemia, 180%. The growth is 36.6% with MALME-3M melanoma; 104% in the assay with MDA-MB-231 breast; 14.9% in the assay on RXF 393 renal; 25.8% with SF-268 CNS; 89.9% with SF-295 CNS; 85.4% in the assay with SF-539 CNS. Further, the growth with M14 melanoma is 26.8%.
With `Cc1ccc(SCN2CCN(c3cccc(Cl)c3)CC2)cc1`, the growth is 94.4% with NCI-H23 lung; 80.9% with NCI-H226 lung; 88.7% with NCI-H322M lung; 114% in the assay on HOP-62 NSCLC; 98.4% with NCI-H460 lung; 89.7% in the assay with HOP-92 NSCLC. Besides, the growth was 96% in the assay on NCI-H522 lung; 106% in the assay with A549/ATCC NSCLC; 94.8% in the assay on 786-0 renal; 115% with COLO 205 colon; 116% in the assay on DU-145 prostate; 118% in the assay with K-562 leukemia. Further, the growth was 87.3% with MALME-3M melanoma; 84.3% in the assay with MDA-MB-231 breast; 108% with RXF 393 renal; 100% with SF-268 CNS; 97.3% with SF-295 CNS; 96.2% in the assay on SF-539 CNS. Also, in the assay on M14 melanoma, the growth was 96.9%.
With `Cc1ccn2c(-c3csc(Nc4cccc(O)c4)n3)c(C)nc2c1`, the growth with NCI-H23 lung is 25.5%; with NCI-H226 lung it was 35.7%; in the assay on NCI-H322M lung, 58.4%; with HOP-62 NSCLC it was 2.98% (active); with NCI-H460 lung, 13.7%; with HOP-92 NSCLC, 52.2%. Moreover, the growth in the assay on NCI-H522 lung is -17.4% (active); in the assay with A549/ATCC NSCLC it was 38.9%; in the assay on 786-0 renal, 40.1%; in the assay with COLO 205 colon, -87.1% (active); with DU-145 prostate, 17.7%; with K-562 leukemia, 2.56% (active). Besides, the growth with MALME-3M melanoma was 65.4%; in the assay with MDA-MB-231 breast, -1.81% (active); in the assay on RXF 393 renal it was 0.213% (active); with SF-268 CNS, 39.5%; in the assay on SF-295 CNS, 16.3%; with UACC-257 melanoma, 77.2%. The growth in the assay on M14 melanoma was 16%.
As to `Cc1nn(-c2nc3ccccc3[nH]2)c2c1C(c1ccc3c(c1)OCO3)CC(=O)N2` (configuration not stated), the growth in the assay on NCI-H23 lung was 4.34% (active); with NCI-H226 lung, 32%; in the assay on NCI-H322M lung, 65%; with HOP-62 NSCLC it was 22.1%; with NCI-H460 lung, -8.19% (active); with HOP-92 NSCLC, 12.6%. In addition, the growth with NCI-H522 lung is 26.7%; in the assay with A549/ATCC NSCLC, 22.8%; with 786-0 renal, 32.8%; in the assay on COLO 205 colon it was 83.1%; in the assay with DU-145 prostate it was 30.7%; with K-562 leukemia, -14.8% (active). Further, the growth in the assay with MALME-3M melanoma is 27.7%; in the assay with MDA-MB-231 breast it was 40.8%; in the assay on RXF 393 renal, 8.03% (active); in the assay on SF-268 CNS, 19.3%; in the assay on SF-295 CNS it was -36.3% (active); in the assay with UACC-257 melanoma, 69.1%. For the same molecule, in the assay with M14 melanoma, the growth was 42.5%.
Take `COc1ccc(-c2cc(/C=C3\C(=O)Nc4ccc(Cl)cc43)[nH]n2)cc1`: the growth in the assay on NCI-H23 lung was 63.1%; in the assay on NCI-H226 lung it was 75.7%; in the assay on NCI-H322M lung, 77.3%; with HOP-62 NSCLC, 55.5%; in the assay with NCI-H460 lung, 37%; in the assay with HOP-92 NSCLC, 80.7%. For the same molecule, the growth with NCI-H522 lung is 9.37% (active); in the assay with A549/ATCC NSCLC, 35.7%; in the assay with 786-0 renal, 82.3%; in the assay with COLO 205 colon, 37%; in the assay on DU-145 prostate it was 72.6%; with K-562 leukemia it was 24%. For the same molecule, the growth is 33.4% in the assay with MALME-3M melanoma; 73.9% in the assay with MDA-MB-231 breast; 51% in the assay on RXF 393 renal; 66.3% with SF-268 CNS; 47% in the assay on SF-295 CNS; 51.7% in the assay with UACC-257 melanoma. The growth in the assay on M14 melanoma is 44.7%.
For the molecule `COc1cc(-c2cnc3nonc3n2)c(OC)c2c1OCO2`, the growth in the assay on NCI-H23 lung is 95.4%; with NCI-H226 lung, 95.6%; in the assay on NCI-H322M lung, 90.9%; in the assay on HOP-62 NSCLC, 101%; in the assay with NCI-H460 lung, 102%; with HOP-92 NSCLC it was 97.9%. For the same molecule, the growth in the assay with NCI-H522 lung is 78.7%; in the assay on A549/ATCC NSCLC, 94.1%; with 786-0 renal, 104%; in the assay on COLO 205 colon, 113%; in the assay with DU-145 prostate it was 113%; with K-562 leukemia it was 49.2%. The growth was 91.5% with MALME-3M melanoma; 89.4% in the assay with MDA-MB-231 breast; 90.9% in the assay on RXF 393 renal; 99% in the assay on SF-268 CNS; 104% in the assay with SF-295 CNS; 93.6% with UACC-257 melanoma. The growth in the assay with M14 melanoma is 107%.
